Laboratory results published in PubChem BioAssay (NCI).
This is part of a sample that, as a whole, favours compounds with a hit. Of some 83,000 tested, about 20% had one in any assay.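 The test compound was applied at a single concentration to cells in 96-well plates for 48 hours, and percent growth was recorded.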 A number with no mark means an inactive call. The source made the active and inactive calls. Rule for the calls: active = growth percent below 10; inactive = the rest.

System: MDA-MB-468 breast
Assay: NCI-60 one-dose screen, 48 h (100 = growth as untreated, 0 = no growth, -100 = all killed)
Details: 10 µM unless noted

| SMILES | growth |
| --- | --- |
| O=C(NNc1nc2cc(F)ccc2n2c(CN3CC4(COC4)C3)ccc12)c1cnccn1 | -16.1% (active) |
| Cc1ccc(NC(=O)Nc2c(Cl)cccc2Cl)cn1 | 72.8% |
| OC(COc1cccc2ccccc12)CN1CCN(c2ccccc2Cl)CC1 (stereo not given) | 89.7% |
| COC(=O)CCCNCCCn1ccc2cc(NCc3cccc(-c4ccccc4)c3C)ccc21 | 53.4% |
| O=[N+]([O-])c1ccc(N/N=C/c2ccccc2O)nc1 | 10.3% |
| Cc1cc(C(=O)NOCCO)c(Nc2ccc(I)cc2F)n(C)c1=O | 114% |
| Nc1ncnc2c1ncn2C1OC(CO)C2OC21 (stereo not given) | 93.5% |
| Cc1[nH]c(C(=O)Nc2ccccc2OCc2cccc(C(=O)NCCN)c2)c(Cl)c1Cl | 10.7% |
| CC1=NN(c2nc(SCC(=O)Nc3nc4ccc(C)cc4s3)nc(-c3ccccc3)c2C#N)C(=O)C1 | 111% |
| Cc1cc2cn3c4ccc(O)cc4nc(N)c3c2cc1C | -9.7% (active) |
| CC1CN(Cc2ccccc2)C(=O)NC1=O (stereo not given) | 111% |
| CCOC(=O)c1nc(Nc2ccc(C(C)=O)cc2)sc1C | 96.9% |
| CCN(CC)CCn1nc2c3c(cccc3c1=O)-c1ccccc1-2 | 25.9% |
| CN(C)CCOC(=O)C(C)(C)C | 98.9% |
| O=C(Nc1nc2ccc([N+](=O)[O-])cc2s1)Nc1ccccc1Br | 33.2% |
| O=C(O)C(Cc1ccccc1)N1C(=O)/C(=C/C(Cl)=C/c2ccc([N+](=O)[O-])cc2)SC1=S (stereo not given) | -12.8% (active) |
| COC1=CC(c2ccc[nH]2)=N/C1=C\c1[nH]c(C)c(C(=O)OC(C)C)c1C | -74.1% (active) |
| CN(CC(=O)O)c1ccc(/C=C/c2ccnc3ccccc23)cc1 | -0.654% (active) |
| Cc1nc2nc(SCC(=O)O)[nH]c2c(=O)[nH]1 | 106% |
| CC1=NCC2NC(=O)NC(C)=C12 (stereo not given) | 92.3% |

| SMILES | growth |
| --- | --- |
| CCCNC(=O)Oc1ccc(/C(=C(/C)Cc2ccc(OC)cc2)c2ccc(OCCN3CCCC3)cc2)cc1 | 69% |
| Cc1ccccc1/C=C/C(=O)c1cccc(OCCCOc2cccc(C(=O)/C=C/c3ccccc3C)c2)c1 | 108% [3 µM] |
| N#CC1=C(N)Oc2ccc3ccccc3c2C1c1ccccc1 (stereo not given) | 12.7% |
| O=C1CC[C@H](c2ccc(O)c3c2C(=O)[C@@H]2O[C@@H]2C3=O)c2cccc(O)c21 | -64.8% (active) |
| CCCCCCCCCCCCCCCCCN | 101% |
| Cc1c2cnccc2c(C)c2c1c1cc(CO)ccc1n2C | -65.7% (active) |
| O=C(Nc1ccc(Cl)cc1)Nc1ccccc1CNc1nc(Nc2ccc(OCCN3CCCC3)cc2)ncc1Cl | -57.4% (active) |
| Cc1ccc(NC(=O)COC(=O)c2ccc(S(=O)(=O)N3CCCCCC3)cc2)cc1 | 92.9% |
| CCN1Cc2c(/C=C/c3ccccc3)nc3ccc(OC)cc3c2N(c2cccc(Cl)c2)C1 | 48.3% |
| O=[N+]([O-])c1cccc(N=C(Nc2cccc([N+](=O)[O-])c2)c2ccccc2)c1 | 43.2% |
| CC(=O)C1C(=O)C(=O)N(c2cccc([N+](=O)[O-])c2)C1=O (stereo not given) | 102% |
| C=C1C(=O)O[C@H]2[C@H]1CC/C(COC(=O)NCc1c[nH]c3ccc(OC)cc13)=C\CC[C@@]1(C)O[C@@H]21 | -27.8% (active) |
| NC(CSC(c1ccccc1)(c1ccccc1)c1ccccc1)C(=O)NCC(=O)O (stereo not given) | 55% |
| O=[N+]([O-])c1ccc(N/N=C(/C(=N/Nc2ccc([N+](=O)[O-])cc2)c2ccccc2)c2ccccc2)cc1 | 80.6% |
| C#CCO[C@H]1CC[C@H](OCC#C)[C@@H]2[C@H]1[C@H]1C[C@@H]3[C@@]4(C)CCC[C@@](C)(C(=O)OC)[C@@H]4CC[C@@]23C=C1C(C)C | 91.3% |
| COc1ccc(-c2nnc(-c3ccc4c(c3)nc(-c3ccncc3)n4C3CCCCC3)o2)cc1 | 75.2% |
| CCOC(=O)C1=C(C)NC(=O)NC1c1c(Cl)n(-c2ccccc2)c2ccccc12 (stereo not given) | 58.3% |
| COc1ccc2c(c1)OC1=C(C(=O)OC1)C2c1cc(OC)c(OC)c(OC)c1 (stereo not given) | -5.94% (active) |
| O=C1CCCCN1c1ccc(C2=NCCCN2)cc1 | 82.2% |
| O=C(Nc1cccc([N+](=O)[O-])c1)c1ccc(Cl)c(Cl)c1 | 64.2% |
